High-throughput results from PubChem.
The full list was thinned out, with hits kept by preference.
Tgondii IFNg – T. gondii growth inhibition with IFN-gamma, primary screen, cell-based | Toxoplasma gondii growth in IFN-gamma-treated host cells; stronger effect = lower value | activity change, negative = inhibition, % (concentration not given with the values) | 3.8% of 69,000 active; in the data active means activity change below about -70%, passing the limit was not always enough;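 further: host cells are HeLa cells infected with Toxoplasma gondii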
Of the large screens only hits and unclear results are named; the others gave an inactive call; ! = not confirmed by another sample.

CN1CCN(c2cc(C(=O)NCCS(=O)(=O)c3ccc(F)cc3)ccn2)CC1	none
c1csc(CN2CCC3(CC2)CCN(CC2CC2)C3)n1	none
Cc1nc(-n2cnnc2)ccc1-c1ccnc2c1ccn2C	Tgondii IFNg -97
CCOC(=O)c1ccc2c(c1)N(Cc1nc(-c3ccc(C)cc3)oc1C)C(=O)c1ccccc1S2	none
OCCN1CCN(CC/C=C2/c3ccccc3Sc3ccc(Cl)cc32)CC1	Tgondii IFNg -74.0
O=C1CSC(=O)N1CCS(=O)(=O)c1ccc(Cl)cc1	none
CCOc1cccc(-c2ccc(C(=O)N3CCCC3)cn2)c1	none
Cn1cc(CN2CCc3ncnc(NC4CC4)c3CC2)cn1	none
CCOc1ccc(NC(=O)c2nc3ccccc3nc2-n2nc(C)cc2C)cc1	Tgondii IFNg -99
COc1ccccc1NC(=O)CCCCCN1C(=O)c2cccc3cccc(c23)C1=O	none
Cc1cnc(N2CCc3ncnc(-c4ccccc4)c3CC2)nc1	none
Cc1noc(C)c1NC(=O)Nc1ccc2c(c1)C(=O)N([C@H](C)CO)C[C@H](C)[C@H](CN(C)S(=O)(=O)c1cccs1)OCCCC[C@H](C)O2	none
COc1ccc(-c2cc(-c3c(O)ccc4ccccc34)[nH]n2)cc1OC	none
FC(F)(F)Oc1ccc(OCc2n[nH]c(=S)o2)cc1	none
COc1ccc2nc(NCCCNC(=S)Nc3ccccc3)c(C#N)cc2c1	none
OC(CN1CCNCC1)Cn1ccc2ccccc21 (centres undefined)	none
Cc1ccc(CNC(=O)c2c(O)c3ccccc3n(-c3ccccc3)c2=O)cc1	none
CS(=O)(=O)N1CCO[C@H]2CCN(c3cnccn3)CC[C@H]21	none
Cc1ccc(Sc2c(Sc3ccc(C)cc3)c(=O)c2=O)cc1	Tgondii IFNg -88
Cc1cc(C)c(NC(=O)C(=O)NCCc2sc(-c3cccc(F)c3)nc2C)c(C)c1	none
CSc1ccc(CNC(=O)c2nc(Nc3ccccc3)c3ccccc3n2)cc1	none
CC[C@@]1(C2O[C@@H](C3O[C@@](O)(CO)[C@H](C)C[C@@H]3C)C[C@@H]2C)CC[C@H]([C@]2(C)CC[C@]3(C[C@H](O)[C@@H](C)[C@@H]([C@@H](C)[C@@H](OC)[C@H](C)C(=O)O)O3)O2)O1 (some centres undefined)	Tgondii IFNg -79.9
O=C(Oc1ccc2c(-c3ccccc3)cc(=O)oc2c1)c1ccccc1	none
CCOc1ccc(-c2nc(Cn3c(=O)c4cccnc4n(-c4ccccc4)c3=O)c(C)o2)cc1OC	none
Nc1[nH]nc2nnc(-c3c(-c4ccccc4)nn4ccccc34)cc12	none
OC1CCC(Nc2ncc3nc(Nc4c(F)cc(F)cc4F)n([C@H]4CCOC4)c3n2)CC1 (some centres undefined)	Tgondii IFNg -73
CC(C)CC(=O)Nc1n[nH]c2c1CN(C(=O)C1CCN(C)CC1)C2(C)C	Tgondii IFNg -76
CCOc1ccccc1C(=O)Nc1ccc(-c2nc(Cn3nc(C)cc3C)c(C)o2)cc1	none
COc1ccc(C(c2ccccc2)N2CCN(C(=O)C(C)n3ccnc3)CC2)cc1 (centres undefined)	none
CC(C)=CCC[C@](C)(O)[C@H]1CC[C@]2(C)[C@@H]1[C@H](O)C[C@@H]1[C@@]3(C)CC[C@H](O)C(C)(C)[C@@H]3[C@@H](O)C[C@]12C	none
COc1ccc2c(c1)NC1(CCN(C(=O)Nc3cccc(Cl)c3C)CC1)c1cccn1-2	none
COc1ncccc1CN1CCC(CNC(=O)c2ccncc2)C1 (centres undefined)	none
O=C(Cn1c(=O)cc(C(=O)N2CCCC2)c2ccccc21)Nc1ccc(F)c(Cl)c1	none
C/C=C/c1ccc(C2[C@@H]3CN(C(=O)Nc4ccccc4F)C[C@H]2N3)cc1 (some centres undefined)	none
Cc1ccc(C(=O)N2CCc3c([nH]c4ccccc34)C2c2ccc(C)cc2)cc1 (centres undefined)	none
CCCC(=O)N1CCc2c([nH]c3ccccc23)C1c1ccccc1 (centres undefined)	none
COc1ccc(C(=O)N(Cc2ccc(SC)cc2)C2(C(=O)NCc3ccccc3)CCN(C(C)=O)CC2)cc1	none
CN(C)CCC1(c2ccc(Cl)cc2)Cc2ccccc2C(=O)O1 (centres undefined)	none
CN(C)CCO[C@@H]1C[C@@H]2CN(S(=O)(=O)c3cn(C)cn3)CCN2C1	none
COc1ccc(Cl)cc1NC(=O)Nc1ccccc1	Tgondii IFNg -82.7
Cc1ccc(S(=O)(=O)N(C)C[C@H]2OCCCC[C@H](C)Oc3ccc(NC(=O)c4ccncc4)cc3C(=O)N([C@@H](C)CO)C[C@H]2C)cc1	none
O=C(c1cc(C(F)(F)F)cc(C(F)(F)F)c1)N1CC=CCC1	none
COc1ccc(CNc2nc(-c3nnc(-c4ccccc4)o3)nc3ccccc23)cc1	none
C=CCn1c(SCC(O)Cn2c3ccccc3c3ccccc32)nnc1-c1ccco1 (centres undefined)	none
COc1ccc(NC(=O)CN2CCC3(CC2)N=C(c2cccc(F)c2)C(=O)N3)cc1Cl	none
CC(C)n1c2ccccc2c2c1cc(C(=O)N1CCCCC1)n2-c1ncccn1	none
c1ccc(-c2cc3c(N4CCc5ccccc54)ncnc3s2)cc1	none
CCOC(=O)C1CCN(c2nccc(OCC)n2)CC1	none
COc1ccc(C(=O)Nc2cc(C)cn(Cc3c(F)cccc3Cl)c2=O)cc1	none
CC(CNC(=O)c1cc(=O)c2ccccc2[nH]1)Oc1cccnc1 (centres undefined)	none
OC1(c2ccc(Cl)c(C(F)(F)F)c2)CCN(CCCC(c2ccc(F)cc2)c2ccc(F)cc2)CC1	Tgondii IFNg -85!
CCOC(=O)COc1ccc(Cl)cc1C(=O)OC	none
Cn1c(CCNC(=O)C2CC3(CCNCC3)CN2)nc2ccccc21 (centres undefined)	none
CN(C)S(=O)(=O)N1CCO[C@H]2[C@@H](OCc3cccnc3)CC[C@H]21	none
CCOc1cc(CCC(=O)N2CCCc3c(Cl)cc(Cl)c(O)c32)on1	Tgondii IFNg -87.4
COCCCN1C(=O)CCc2c(C)nc(CN(C)C(=O)c3c(C)oc4c3CCCC4)nc21	none
CNc1ncc(CN(C)c2nccc(CCC(F)(F)F)n2)cn1	none
O=C(c1ccc[nH]c1=O)N1CCC2(CCCO2)CC1	none
Cc1cccc(-c2nc(C)c(CCNC(=O)C(=O)Nc3c(C)cc(C)cc3C)s2)c1	Tgondii IFNg -79
COc1ccc(S(=O)(=O)NCCc2sc(-c3ccc(OC)c(OC)c3)nc2C)cc1C	none
OCC1(CCc2ccccc2)CCN(c2ncnc3[nH]ccc23)CC1	none
CCOC(=O)C1CCC(CNC(=O)N2CCC3(CC2)c2cccn2-c2ccc(C)cc2N3CC)CC1 (centres undefined)	none
Cc1cccc(NC(=O)N2CCc3nc(-c4ccccc4)sc3C2)c1	none
COc1cccc(Nc2nc(-c3ccncc3)nc3c2CN(C(=O)OC(C)(C)C)CC3)c1	Tgondii IFNg -75
O=C(NC1CCCCC1)N1C[C@@H]2N[C@H](C1)C2c1ccc(-c2ccc(F)cc2)cc1 (some centres undefined)	Tgondii IFNg -77!
O=C(NCc1csc2ccc(Cl)cc12)c1cccnc1Oc1ccc(Cl)cc1	none
CCCc1cc(C(=O)N2CCCC3(CC2)CNC(=O)O3)cs1 (centres undefined)	none
OC(CN1CCNCC1)Cn1c2ccc(Br)cc2c2cc(Br)ccc21 (centres undefined)	Tgondii IFNg -73.5
Cc1ccc2c(c1)cc(CN(CCc1ccccc1)C(=O)c1cccs1)c1nnnn12	none
